Screening results (PubChem BioAssay)
CaV13 FRET inh – Primary screen for inhibitors of IQ motif and Ca2+-dependent inactivation inhibitor domain binding in CACNA1D, Förster resonance energy transfer in living cells, …; HEK cells, CFP/YFP FRET ICDI-IQ, plate reader, 10 min; percent FRET-ratio fall versus neutral wells; inhibition, % at 12.3 µM; 340,000 compounds, 0.098% hits; AID 743397;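 active = mean replicate inhibition of at least 30% and at least 1% of replicates passing that level; inconclusive = only one of the two criteria is met; inactive = neither criterion is met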;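 also: 0% = median of the neutral control wells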
PolyA inh – inhibitors of polyadenylation in S. cerevisiae; AID 1875; 300,000 compounds, 0.02% hits; S. cerevisiae SKY197-pL101 polyadenylation reporter, beta-gal luminescence; efflux-impaired pdr1/pdr3 knockout yeast; score 100 = 6 SD above DMSO; activity score, % at 12 µM;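 active = lowest replicate activity score at least 50, where 100 means six control SD above control mean; inconclusive = lowest score under 50 but half or more replicates reach 50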;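 also: yeast exposed to compound for 9 h at 30 °C; higher score means more reporter readthrough which indicates perturbed polyadenylation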
IDE cell activ – IDE (human) activation, cell-based; 340,000 compounds, 0.073% hits; HEK cells, FAbeta-B cleavage, fluorescence polarization; 0% vehicle, 100% cell-free pure enzyme wells; activation, % at 5.96 µM; AID 493087;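 active = activation above the mean of all tested compounds plus 3 SD, set per screening campaign, cut at about 17% in these data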
IDE inh – cellular human IDE inhibition; P14735; HEK cells, FAbetaB cleavage, fluorescence polarization; inhibition, % at 5.59 µM; 320,000 compounds, 0.41% hits; AID 434962;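 active = percent inhibition above the average of all tested compounds plus 3 SD, set per screening campaign, cut at about 16% in these data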;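 also: IDE supplied by intact live HEK cells; FP after avidin binding of uncleaved biotin substrate so inhibition keeps polarization high; 0% = DMSO wells and 100% = 60 µM reference IDE inhibitor Ii1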
ALR H2O2 inh – inhibitors of human sulfhydryl oxidase ALR; purified ALR, DTT oxidation, H2O2 HRP-luminol luminescence; inhibition, % (no concentration beside the values); 290,000 compounds, 3.8% hits; AID 485317;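 active = mean replicate inhibition above about 79%, with every replicate also reaching it, limit read from the data; inconclusive = only one of the two criteria met; inactive = mean below limit and not every replicate reaching it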
Target sequence (P55789 whole entry, looked up): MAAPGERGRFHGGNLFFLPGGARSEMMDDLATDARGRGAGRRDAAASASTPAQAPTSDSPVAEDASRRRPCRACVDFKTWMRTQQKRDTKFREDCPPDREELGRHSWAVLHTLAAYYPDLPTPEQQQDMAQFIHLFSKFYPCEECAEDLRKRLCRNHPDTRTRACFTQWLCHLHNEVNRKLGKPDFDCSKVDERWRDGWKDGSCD
PfM18AAP inh-1 – blocks P. falciparum M18 aspartyl aminopeptidase; recombinant PfM18AAP, H-Glu-NHMec fluorogenic cleavage; inhibition, % at 7.35 µM; 290,000 compounds, 1.2% hits; AID 1822;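 active = inhibition above the campaign mean inhibition over all tested compounds plus 3 SD, cut at about 28% in these data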;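 also: 0% = plate median of test compound wells and 100% = 2 mM ZnCl2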
PfM18AAP inh-2 – PfM18AAP inhibition, confirmation; shares compounds with PfM18AAP inh-1; recombinant PfM18AAP, H-Glu-NHMec fluorogenic cleavage; inhibition, % at 7.35 µM; 2,400 compounds, 28% hits;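 active = mean inhibition over replicate wells above the hit cutoff set for the earlier primary screen, cut at about 29% in these data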;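 also: 0% = median of test compound wells and 100% = 2 mM ZnCl2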
CTSL1 confirm – counter-screen for PFM18AAP inhibitors: confirmation of human cathepsin L inhibitors. shares compounds with PfM18AAP inh-1. purified cathepsin L1, Z-Leu-Arg-MCA fluorescence. inhibition, % at 5.96 µM. 2,400 tested, under 10 active;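 active = average inhibition across replicates above the hit cutoff set in the earlier primary screen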;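 also: 0% = median of test compound wells and 100% = Z-Phe-Ala-diazomethylketone 1 µM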
* = called active by the depositor; ? = inconclusive; . = no result shown. Only some compounds are listed: those with a hit (about 4.1% of all), similar ones and a draw of the others.

SMILES | CaV13 FRET inh | PolyA inh | IDE cell activ | IDE inh | ALR H2O2 inh | PfM18AAP inh-1 | PfM18AAP inh-2 | CTSL1 confirm
O=C(CSc1ncn[nH]1)Nc1ccc(Cl)c(S(=O)(=O)N2CCOCC2)c1 | -3 | 19 | 0 | -2 | -2 | 57* | 52* | 0
c1ccc2c(c1)[nH]c1c(N3CCSCC3)ncnc12 | -4 | . | -10 | 11 | -4 | -8 | . | .
O=C(COC(=O)C1CCC1)NCc1ccc(F)cc1 | . | -4 | -1 | 1 | -7 | . | . | .
CCC(C)n1ncn(-c2ccc(N3CCN(c4ccc(O)cc4)CC3)cc2)c1=O (stereo not drawn) | -5 | -12 | 2 | -3 | . | 34* | -22 | -5
COC(=O)[C@]12C[C@H](CC(=O)NCC3CCCCC3)C(=O)N(Cc3ccccc3)C1=C[C@H](C1CCCC1)O[C@@H]2C | -10 | . | . | . | . | . | . | .
Nc1nc(SCC(=O)Nc2ccc(OC(F)(F)F)cc2)[nH]c(=O)c1NC(=O)c1ccc(Br)o1 | -3 | -4 | -3 | 2 | 2 | 5 | . | .
CN(Cc1nc2ccccc2c(=O)[nH]1)C(=O)COc1ccccc1Cc1ccccc1 | -5 | . | 5 | 0 | 52 | . | . | .
Cc1ccc(S(=O)(=O)NC(=O)Nc2cc(C)ccc2F)cc1 | -3 | 15 | 9 | 0 | -7 | -8 | . | .
COc1ccccc1N1CCN(C(=S)Nc2ccc(S(=O)(=O)N3CCOCC3)cc2)CC1 | -2 | -10 | -7 | 1 | 18 | 32* | -48 | 2
O=C1CC(c2ccco2)CC(O)=C1C=Nc1cc(Cl)ccc1O (stereo not drawn) | -6 | -19 | -4 | 4 | 2 | 33* | -10 | 0
Cc1ccc(N2C(=O)c3ccccc3C2C(=O)c2cc(C)ccc2O)cc1 (stereo not drawn) | -5 | -15 | 5 | 6 | -17 | 55* | 24 | 2
CCn1c(SCC(=O)O)nnc1-c1cccnc1 | -4 | 10 | -2 | 5 | 1 | -10 | . | .
C/C(=N\Nc1nc2ccccc2[nH]1)c1ccc(N2CCOCC2)cc1 | -7 | 27 | -2 | 8 | 52 | 46* | -69 | -5
Cc1oc(-c2ccccc2)nc1CS(=O)CC(=O)O (stereo not drawn) | -7 | -10 | 2 | -2 | . | -6 | . | .
COc1ccccc1C(=O)NCC(=O)OC(C)C(=O)N1CCOCC1 (stereo not drawn) | -6 | 13 | 0 | 8 | 15 | . | . | .
CCOc1ccc(CCNC(=O)c2cccc(S(=O)(=O)N3CCN(C(C)=O)CC3)c2)cc1OCC | -2 | -6 | 5 | 0 | -7 | . | . | .
CC1CN(S(=O)(=O)c2cccc(C(=O)OCC(=O)N3CCCCCC3)c2)CC(C)O1 (stereo not drawn) | -5 | . | 6 | 7 | -3 | . | . | .
CCCCn1c(-c2sccc2C)n[nH]c1=S | -2 | -5 | 2 | 7 | -5 | 32* | 1 | 5
Nc1c(Cl)cc(-c2[nH]c3cc(C(=O)NCCO)ccc3c(=O)c2O)cc1Cl | -17 | -12 | 5 | 0 | -3 | 40* | -4 | 1
Cc1cc(C)cc(Cn2c3ccc(NC(=O)NCCc4cccs4)cc3c(=O)n2C)c1 | -6 | . | . | . | . | . | . | .
COc1ccc(C(=O)NCC(=O)N/N=C/c2ccco2)cc1OC | -2 | 6 | -2 | 5 | . | 44* | -54 | -6
Cc1c(NC(=S)N/N=C\c2ccccc2O)c(=O)n(-c2ccccc2)n1C | -3 | -14 | 2 | 2 | 39 | 36* | -2 | 3
COc1cc(C2C3=C(CC(C)(C)CC3=O)N(C)C3=C2C(=O)CC(C)(C)C3)ccc1O | 5 | 7 | 5 | . | -23 | 34* | -16 | -4
O=C(C1CCN(S(=O)(=O)N2CCOCC2)CC1)N1CCN(c2ccccc2)CC1 | . | 5 | 1 | 4 | 42 | -4 | . | .
O=C(Nc1ccc(Cl)c(S(=O)(=O)N2CCOCC2)c1)c1ccccc1-c1ccc(C(F)(F)F)cc1 | -3 | 1 | 4 | -2 | . | -1 | . | .
O=C(O)c1ccc(CSc2nc3c(c(=O)[nH]2)CCC3)cc1 | -6 | . | . | . | . | . | . | .
O=C(Cc1cccs1)NNC(=S)NC(=O)c1ccco1 | -13 | -2 | 2 | -2 | 42 | 34* | -16 | -3
